From PubChem BioAssay (NCATS) come the findings set out here.

Test [1] has as its target DNA repair nuclease/redox regulator APEX1 (Homo sapiens) (UniProt P27695). As to the kind of experiment: qHTS Validation Assay for Inhibitors of the Human Apurinic/apyrimidinic Endonuclease 1 (APE1) (AID 1705;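 also: TAMRA fluorescence gain over two minutes as APE1 cuts a quenched THF abasic duplex; series mostly up to about 57 µM; % is scaled to controls: 0 for no effect and ±100 for the full control effect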). An outline of the steps:
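qHTS, 1536-well. APE1 + cpd 15 min RT → 50 nM TAMRA/BHQ-2 THF-abasic dsDNA substrate → kinetic fluorescence, 3 reads/60 s; delta(read3−read1) = reaction progress. No-enzyme buffer = negative control.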
(In general: In qHTS, concentration-response curves come from the screen itself.)

A short description of test [2]: Counterscreen for APE1 Inhibitors: Fluorescent Dye Displacement Validation Assay (AID 1707).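 Also: plate controls were ThO with dsDNA and no compound for no effect and ThO without dsDNA for full effect.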 An outline of the steps:
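Counterscreen flags promiscuous DNA binders: compounds displacing ThO from duplex DNA (abasic THF site, 50 nM) reduce 540 nm emission (480 nm excitation). ThO 250 nM final; Tris-HCl pH 7.5 with NaCl, MgCl2 and Tween-20.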

Test [3] concerns the target Endonuclease 4 (Escherichia coli (strain K12)) (UniProt P0A6C1). The test can be described thus: Counterscreen for APE1 Inhibitors: qHTS Validation Assay for Inhibitors of Endonuclease IV (AID 1708). Also: % is scaled to controls: 0 for no effect and ±100 for the full control effect. An outline of the steps:
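Incision of a double-stranded 50 nM TAMRA/BHQ-2 abasic substrate was followed kinetically (525/598 nm, reads every 60 s) after 15 min enzyme–compound preincubation with 2 nM EndoIV in pH 7.5 Tris buffer with MgCl2, DTT and Tween-20; concentration-response format.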
(Counterscreens check selectivity or assay interference.)

Test [4] is described as follows: qHTS for differential inhibitors of proliferation of Plasmodium falciparum line 7G8 (AID 1815).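 Also: potency is read from the fitted curve at half-maximal effect; parasite growth measured after three days of incubation.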
The nature of test [5]: qHTS for differential inhibitors of proliferation of Plasmodium falciparum line GB4 (AID 1816).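 Also: potency is read from the fitted curve at half-maximal effect; parasite growth measured after 72 h incubation.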 The settings on record: Potency: Plasmodium falciparum GB4 proliferation inhibition.
Test [6] is described as follows: qHTS for differential inhibitors of proliferation of Plasmodium falciparum line 3D7 (AID 1876). Also: potency is read from the fitted curve at half-maximal effect.
Test [7] in a line: qHTS for differential inhibitors of proliferation of Plasmodium falciparum line D10 (AID 1877).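 Also: potency is read from the fitted curve at half-maximal effect; parasites grown with compound for 72 h before DNA staining.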
Test [8] is described as follows: qHTS for differential inhibitors of proliferation of Plasmodium falciparum line Dd2 (AID 1882). Also: potency is read from the fitted curve at half-maximal effect; nearly all actives have a fitted effect of over 65% in size. The note with it: Potency: Plasmodium falciparum Dd2 proliferation inhibition. The method, boiled down: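 SYBR Green DNA fluorescence (ex 485, em 535 nm) after overnight lysis quantifies parasite growth; compound exposure lasted 72 h at 37 C on infected red cells at 2.5% hematocrit, 0.3% parasitemia (final). Artemisinin 0.29 uM and vehicle wells define normalization.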

Test [9] can be described thus: qHTS for differential inhibitors of proliferation of Plasmodium falciparum line W2 (AID 1883).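 Also: potency is read from the fitted curve at half-maximal effect; parasites grown with compound for 72 h before lysis and staining.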 The settings on record: Potency: Plasmodium falciparum W2 proliferation inhibition.
Test [10] in a line: qHTS for differential inhibitors of proliferation of Plasmodium falciparum line HB3 (AID 1886).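 Also: potency is read from the fitted curve at half-maximal effect; parasites grown with compound for 72 h before SYBR Green readout.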 The note with it: Potency: Plasmodium falciparum HB3 proliferation inhibition.
The nature of test [11]: qHTS Assay for Modulators of Human Peripheral Myelin Protein 22 (PMP22) Expression/Activity (AID 1967; active = well fitted curve in the direction sought with a large enough effect in the signal ratio; the % refers to the signal ratio;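 also: 0% = untreated cells and 100% end not stated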). The method, boiled down: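 Luminescence ratio of Pmp22 promoter-driven green luciferase to EF-alpha-driven red luciferase, in engineered mouse MSC80 Schwann cells, served as read-out. Compounds were incubated 24h; untreated cells defined 0% Activity; curves were classified by r2, magnitude and activity.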

For test [12], the target named is Ferritin light chain (Equus caballus) (UniProt P02791). As to the kind of experiment: qHTS Validation Assay for Identification of Novel General Anesthetics (AID 2323). Also: series mostly up to about 77 µM; % is scaled to controls: 0 for no effect and ±100 for the full control effect. An outline of the steps: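 Fluorescence at 535 nm (excitation 380 nm) reported loss of 1-AMA binding to horse-spleen apoferritin (10 uM) in PBS with 50% saturated 1-aminoanthracene, after 10 min room-temperature incubation with compound; values from Hill fits of normalized response.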
Ferritin light chain (Equus caballus), sequence (P02791 2-175 limits assumed): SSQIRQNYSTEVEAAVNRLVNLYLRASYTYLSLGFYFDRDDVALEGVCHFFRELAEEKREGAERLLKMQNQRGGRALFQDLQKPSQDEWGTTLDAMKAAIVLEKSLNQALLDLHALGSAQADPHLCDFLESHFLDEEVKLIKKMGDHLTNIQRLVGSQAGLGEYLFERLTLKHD

The target in test [13] is ATP-dependent DNA helicase Q1 (Homo sapiens) (UniProt P46063). As to the kind of experiment: qHTS Validation Assay for Inhibitors of RecQ-Like Dna Helicase 1 (RECQ1) (AID 2353).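 Also: plate controls were DMSO vehicle for no effect and enzyme-free control for full effect.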 An outline of the steps: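 RECQ1T1 50 nM; forked duplex (20 bp + 30-nt ss tails) 200 nM, ATP 2 mM final; pH 8.0, 2 mM MgCl2, 2.5 ug/ml poly(dI-dC); 15 min compound preincubation; discontinuous kinetic read over 2 h at RT.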
ATP-dependent DNA helicase Q1 (Homo sapiens), sequence (P46063 whole entry, looked up): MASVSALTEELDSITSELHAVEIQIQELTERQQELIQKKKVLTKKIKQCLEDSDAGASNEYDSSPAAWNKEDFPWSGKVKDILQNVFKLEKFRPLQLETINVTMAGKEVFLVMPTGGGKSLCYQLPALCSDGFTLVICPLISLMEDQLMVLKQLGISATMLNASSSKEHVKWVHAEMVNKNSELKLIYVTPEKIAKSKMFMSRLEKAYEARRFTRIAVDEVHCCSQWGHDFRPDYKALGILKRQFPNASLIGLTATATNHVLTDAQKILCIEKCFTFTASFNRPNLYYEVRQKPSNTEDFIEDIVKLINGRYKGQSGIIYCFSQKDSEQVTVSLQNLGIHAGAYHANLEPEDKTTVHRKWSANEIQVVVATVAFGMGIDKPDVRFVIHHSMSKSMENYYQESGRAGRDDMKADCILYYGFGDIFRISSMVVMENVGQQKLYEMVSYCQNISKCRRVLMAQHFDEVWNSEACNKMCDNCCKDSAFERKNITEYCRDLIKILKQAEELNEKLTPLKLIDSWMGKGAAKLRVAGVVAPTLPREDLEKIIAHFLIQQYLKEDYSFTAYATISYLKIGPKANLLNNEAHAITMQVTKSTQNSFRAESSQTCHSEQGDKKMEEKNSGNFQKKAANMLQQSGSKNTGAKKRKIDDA

In test [14] the target is RecQ-like DNA helicase BLM (Homo sapiens) (UniProt P54132). As to the kind of experiment: qHTS Validation Assay for Inhibitors of Bloom's syndrome helicase (BLM) (AID 2364).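 Also: plate controls were DMSO vehicle for no effect and enzyme-free control for full effect.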 An outline of the steps:
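Forked 20-bp duplex substrate (200 nM, TAMRA/BHQ-2) plus 2 mM ATP added after 15 min compound preincubation with 50 nM enzyme, pH 8.0, poly(dI-dC) 2.5 ug/ml. Strand separation followed by fluorescence (525/598 nm) over 2 h, normalized to enzyme-free and DMSO controls.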

The nature of test [15]: Quantitative high throughput screen for delayed death inhibitors of the malarial parasite plastid, 96 hour incubation (AID 488745). Also: potency is read from the fitted curve at half-maximal effect; nearly all actives have a fitted effect of over 70% in size. An outline of the steps:
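Readout is firefly luciferase luminescence from an integrated reporter in P. falciparum; lower signal marks inhibited growth. Cultures at 2% hematocrit and 0.1% parasitemia were treated with compound across two generations (96 h, 37 C, 5% CO2).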

Test [16] is described as follows: Quantitative high throughput screen for delayed death inhibitors of the malarial parasite plastid, 48 hour incubation (AID 488752). Also: potency is read from the fitted curve at half-maximal effect; nearly all actives have a fitted effect of over 65% in size. An outline of the steps:
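First, compound was pinned into RPMI 1640 medium containing 0.5% Albumax. Next, reporter-parasite-infected erythrocytes were added to 2% hematocrit and 0.1% parasitemia. After 48 h at 37 C under 5% CO2, luciferase detection reagent was added and luminescence read.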

Test [17] addresses M-phase phosphoprotein 8 (Homo sapiens) (UniProt Q99549). The test can be described thus: qHTS Validation Assay for Inhibitors for MPP8 Chromodomain Interactions with Methylated Histone Tails (AID 488949).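 Also: 50 nM MPP8 with 50 nM peptide preformed then compounds added for 30 min; AlphaScreen signal from MPP8 chromodomain bound to biotinylated H3K9me3 peptide; top concentration of the series differs between compounds; % is scaled to controls: 0 for no effect and ±100 for the full control effect; nearly all actives have a fitted effect of over 55% in size.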 An outline of the steps: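 50 nM MPP8 + 50 nM b-H3K9me3 peptide, PBS pH 7.4/0.01% Tween-20, 30 min RT; + cpd 30 min RT; + AlphaScreen donor/Ni-chelate acceptor beads 10 ug/mL final, 30 min dark; luminescence read.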

Test [18] has as its target Transient receptor potential cation channel subfamily V member 1 (Homo sapiens) (UniProt Q8NER1). The test can be described thus: HTS Assay for Compounds that Act as Enhancers of the Vanilloid Receptor 1 (AID 488979). Also: 0% is about no effect. An outline of the steps: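 Calcium influx kinetics via Fluo-8 (480/520 nm) in TRPV1-expressing cells, 2000/well cultured overnight at 35.5C. Compound-alone read 3 min (agonist phase), followed by EC20 capsaicin challenge for 2 min (enhancer phase).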

Test [19] concerns the target Thyrotropin-releasing hormone receptor (Homo sapiens) (UniProt P34981). As to the kind of experiment: qHTS for Small Molecule Agonists and Allosteric Enhancers of Human TRH Receptor: Validation Screen for Agonists (AID 493127;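 active = calcium activation more than 3 SD above the typical response in the agonist read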;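 also: intracellular calcium rise by fluo-8 fluorescence before TRH EC20 addition; 0% is about no effect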). The settings on record: TRH receptor agonist cell assay; at 2 µM; stronger effect = higher value. The method, boiled down:
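Compounds are added by online pintool to dye-loaded TRHR cells while fluorescence is recorded every second. A rise in calcium signal during the agonist read marks activation; a later 10 nM TRH addition (EC20) serves the separate enhancer mode.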

The target of test [20] is Galactokinase (Homo sapiens) (UniProt P51570). As to the kind of experiment: qHTS Validation Assay for Inhibitors of Human Galactokinase (GALK) (AID 493189). Also: 0% is about no effect. An outline of the steps:
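5 nM GALK / 100 uM galactose / 35 uM ATP, 20 mM HEPES pH8.0, 5 mM MgCl2, 60 mM NaCl, 1 mM DTT, 0.01% BSA (final). RT 1 h; Kinase-Glo Plus luminescence.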

The target of test [21] is Voltage-gated inwardly rectifying potassium channel KCNH2 (Homo sapiens) (UniProt Q12809). As to the kind of experiment: qHTS Assay for Small Molecule Inhibitors of the Human hERG Channel Activity (AID 588834).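 Also: top concentration of the series differs between compounds; % is scaled to controls: 0 for no effect and ±100 for the full control effect; lower thallium flux fluorescence means stronger hERG block; nearly all actives have a fitted effect of over 50% in size.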 An outline of the steps: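 Step 1: BacMam hERG transduction of U2OS, 4 hrs RT. Step 2: overnight 37 °C, plate 2000 cells/well, 4 hr. Step 3: FluxOR load, compound 10 min, stimulate, read fluorescence.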
Voltage-gated inwardly rectifying potassium channel KCNH2 (Homo sapiens), sequence (Q12809 whole entry, looked up): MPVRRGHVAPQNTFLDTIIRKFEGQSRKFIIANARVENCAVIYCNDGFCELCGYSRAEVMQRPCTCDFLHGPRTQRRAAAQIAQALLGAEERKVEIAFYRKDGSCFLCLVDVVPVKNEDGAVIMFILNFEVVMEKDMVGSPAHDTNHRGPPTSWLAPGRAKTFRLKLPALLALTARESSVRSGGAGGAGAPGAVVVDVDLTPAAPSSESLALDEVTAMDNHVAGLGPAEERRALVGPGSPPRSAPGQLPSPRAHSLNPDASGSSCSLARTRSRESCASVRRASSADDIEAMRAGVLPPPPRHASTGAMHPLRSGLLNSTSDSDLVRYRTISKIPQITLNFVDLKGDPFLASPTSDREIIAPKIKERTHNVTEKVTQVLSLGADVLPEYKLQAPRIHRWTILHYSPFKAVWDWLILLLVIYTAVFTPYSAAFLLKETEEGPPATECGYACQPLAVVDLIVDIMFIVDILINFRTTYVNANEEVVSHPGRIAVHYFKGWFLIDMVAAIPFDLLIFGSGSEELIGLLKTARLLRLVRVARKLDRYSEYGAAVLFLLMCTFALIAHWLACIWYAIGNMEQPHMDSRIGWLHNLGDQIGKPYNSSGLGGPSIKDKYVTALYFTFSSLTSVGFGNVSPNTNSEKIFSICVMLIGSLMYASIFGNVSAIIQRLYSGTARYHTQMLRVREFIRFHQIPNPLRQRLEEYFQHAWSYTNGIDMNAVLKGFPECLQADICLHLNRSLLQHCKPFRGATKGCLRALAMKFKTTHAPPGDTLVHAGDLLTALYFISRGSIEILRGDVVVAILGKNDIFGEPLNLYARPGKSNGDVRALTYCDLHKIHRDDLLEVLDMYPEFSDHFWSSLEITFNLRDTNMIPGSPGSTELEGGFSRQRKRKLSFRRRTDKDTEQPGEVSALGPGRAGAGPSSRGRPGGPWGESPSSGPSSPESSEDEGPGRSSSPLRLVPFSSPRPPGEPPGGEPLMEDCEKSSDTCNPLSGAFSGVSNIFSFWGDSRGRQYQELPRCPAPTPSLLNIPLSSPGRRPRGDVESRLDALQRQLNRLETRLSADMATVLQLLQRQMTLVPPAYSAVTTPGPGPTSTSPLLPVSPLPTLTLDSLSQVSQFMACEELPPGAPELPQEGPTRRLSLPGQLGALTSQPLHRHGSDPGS

In test [22] the target is Rap guanine nucleotide exchange factor 3 (Homo sapiens) (UniProt O95398). As to the kind of experiment: Counterscreen qHTS for antagonist of cAMP-regulated guanine nucleotide exchange factor 3 (EPAC1) (AID 1645888).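 Also: fluorescence loss as bound BODIPY-GDP is released from Rap1B; % of control where 0% means no effect.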 The method, boiled down:
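Rap1B-BODIPY-GDP 250 nM + GDP 50 uM; cpds 7-pt, final 9.74 nM–152 uM (activator mode) or from 7.32 nM upwards (inhibitor mode); RT; FI 480/540 nm at 5 and 30 min, then ± cAMP, reread.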

Unmarked numbers belong to inactive results. Inconclusive results are not listed. Calls of active or inactive are those of the source. Unless noted, calls follow the shape of the dose curve; as a rule, active = well fitted curve in the direction sought with a large enough effect; inconclusive = small, poorly fitted or top-dose-only effect, or another doubt; inactive = no such curve, though single readings can be large; an effect the other way counts as inactive or inconclusive.

DNA repair nuclease/redox regulator APEX1 (Homo sapiens), sequence (P27695 whole entry, looked up): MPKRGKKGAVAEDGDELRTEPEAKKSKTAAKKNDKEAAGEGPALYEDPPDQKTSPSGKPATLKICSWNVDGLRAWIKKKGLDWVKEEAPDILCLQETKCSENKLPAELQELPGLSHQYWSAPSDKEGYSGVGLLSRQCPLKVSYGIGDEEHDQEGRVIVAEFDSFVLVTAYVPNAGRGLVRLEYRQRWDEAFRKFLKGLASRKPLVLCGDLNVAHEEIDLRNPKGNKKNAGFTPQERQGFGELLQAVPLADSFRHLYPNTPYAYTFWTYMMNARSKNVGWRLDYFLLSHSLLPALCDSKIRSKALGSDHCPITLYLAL
Transient receptor potential cation channel subfamily V member 1 (Homo sapiens), sequence (Q8NER1 whole entry, looked up): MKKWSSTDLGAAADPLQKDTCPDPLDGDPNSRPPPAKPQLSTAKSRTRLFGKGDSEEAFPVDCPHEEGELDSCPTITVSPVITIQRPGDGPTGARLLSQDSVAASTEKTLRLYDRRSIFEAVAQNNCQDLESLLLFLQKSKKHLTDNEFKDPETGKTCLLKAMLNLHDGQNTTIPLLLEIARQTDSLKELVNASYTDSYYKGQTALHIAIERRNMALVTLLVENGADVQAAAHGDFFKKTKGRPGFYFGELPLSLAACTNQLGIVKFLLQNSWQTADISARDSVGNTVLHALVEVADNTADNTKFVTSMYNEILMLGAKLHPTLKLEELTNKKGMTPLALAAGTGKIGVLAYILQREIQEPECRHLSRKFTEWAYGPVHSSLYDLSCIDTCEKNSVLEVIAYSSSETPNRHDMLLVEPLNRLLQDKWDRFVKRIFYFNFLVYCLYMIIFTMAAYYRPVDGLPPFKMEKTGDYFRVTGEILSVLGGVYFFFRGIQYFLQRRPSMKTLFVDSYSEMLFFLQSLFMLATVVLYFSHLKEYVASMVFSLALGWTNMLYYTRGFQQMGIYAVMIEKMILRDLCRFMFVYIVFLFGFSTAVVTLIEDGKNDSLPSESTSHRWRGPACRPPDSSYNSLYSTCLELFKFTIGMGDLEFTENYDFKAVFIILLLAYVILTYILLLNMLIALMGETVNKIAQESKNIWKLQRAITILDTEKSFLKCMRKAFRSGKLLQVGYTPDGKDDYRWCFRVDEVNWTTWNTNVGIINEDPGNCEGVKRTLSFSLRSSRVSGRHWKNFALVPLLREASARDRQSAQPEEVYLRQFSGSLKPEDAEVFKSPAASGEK
Thyrotropin-releasing hormone receptor (Homo sapiens), sequence (P34981 whole entry, looked up): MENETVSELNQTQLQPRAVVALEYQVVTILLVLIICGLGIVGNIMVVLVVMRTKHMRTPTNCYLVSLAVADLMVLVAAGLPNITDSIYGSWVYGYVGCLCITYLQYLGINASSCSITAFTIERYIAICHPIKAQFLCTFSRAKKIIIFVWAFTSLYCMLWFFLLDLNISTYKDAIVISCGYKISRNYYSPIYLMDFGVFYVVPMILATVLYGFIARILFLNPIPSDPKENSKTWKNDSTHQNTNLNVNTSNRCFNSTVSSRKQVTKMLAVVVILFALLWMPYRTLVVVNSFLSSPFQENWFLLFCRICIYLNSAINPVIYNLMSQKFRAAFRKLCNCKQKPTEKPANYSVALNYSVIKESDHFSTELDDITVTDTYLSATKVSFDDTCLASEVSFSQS
M-phase phosphoprotein 8 (Homo sapiens), sequence (Q99549 whole entry, looked up): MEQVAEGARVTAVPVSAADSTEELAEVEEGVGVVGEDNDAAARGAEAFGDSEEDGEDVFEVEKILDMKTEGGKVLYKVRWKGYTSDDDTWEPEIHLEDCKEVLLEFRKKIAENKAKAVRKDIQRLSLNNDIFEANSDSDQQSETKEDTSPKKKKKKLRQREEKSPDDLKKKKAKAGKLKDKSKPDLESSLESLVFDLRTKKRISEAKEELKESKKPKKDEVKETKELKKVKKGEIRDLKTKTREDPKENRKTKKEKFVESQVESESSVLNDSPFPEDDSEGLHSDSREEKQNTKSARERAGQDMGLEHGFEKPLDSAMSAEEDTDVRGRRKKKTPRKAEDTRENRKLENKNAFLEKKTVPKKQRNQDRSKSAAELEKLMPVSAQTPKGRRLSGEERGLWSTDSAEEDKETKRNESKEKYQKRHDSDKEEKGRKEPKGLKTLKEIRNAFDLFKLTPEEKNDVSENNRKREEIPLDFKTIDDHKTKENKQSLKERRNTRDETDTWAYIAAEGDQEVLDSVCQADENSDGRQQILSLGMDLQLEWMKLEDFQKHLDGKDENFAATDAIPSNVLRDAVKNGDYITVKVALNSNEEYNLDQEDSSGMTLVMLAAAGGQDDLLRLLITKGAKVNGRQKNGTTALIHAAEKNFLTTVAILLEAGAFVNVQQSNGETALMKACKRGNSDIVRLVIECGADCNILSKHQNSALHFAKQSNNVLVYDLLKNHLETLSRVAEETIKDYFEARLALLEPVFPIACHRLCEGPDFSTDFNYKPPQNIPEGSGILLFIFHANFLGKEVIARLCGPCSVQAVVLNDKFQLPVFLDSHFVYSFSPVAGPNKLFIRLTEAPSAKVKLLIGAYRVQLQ
Galactokinase (Homo sapiens), sequence (P51570 whole entry, looked up): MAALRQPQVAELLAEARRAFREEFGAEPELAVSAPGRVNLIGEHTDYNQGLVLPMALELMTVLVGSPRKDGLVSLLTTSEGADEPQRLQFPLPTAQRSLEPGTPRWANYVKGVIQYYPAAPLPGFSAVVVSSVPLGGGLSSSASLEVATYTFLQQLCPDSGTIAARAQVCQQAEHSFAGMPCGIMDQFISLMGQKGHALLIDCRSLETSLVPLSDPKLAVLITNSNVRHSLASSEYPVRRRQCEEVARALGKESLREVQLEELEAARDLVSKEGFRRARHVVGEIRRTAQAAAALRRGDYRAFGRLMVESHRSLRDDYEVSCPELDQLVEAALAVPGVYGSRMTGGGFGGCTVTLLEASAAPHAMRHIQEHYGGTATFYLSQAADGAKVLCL

`C[C@H]1c2cccc(O)c2C(O)=C2C(=O)[C@]3(O)C(O)=C(C(N)=O)C(=O)C(N(C)C)[C@@H]3[C@@H](O)C21` (some centres not stated): the Potency entry in test [1], in [3], in test [14], in test [17] and in [21] was “inactive” each time. Further, the outcome in test [2], in [11], in test [12], in test [13], in test [18] and in test [20] was inactive. For the same compound, the Potency in test [4] was 4.47 µM (active); in test [5], 8.91 µM (active); in test [6], 1 µM (active); in test [7] it was 11.2 µM (active); in test [8], 5.01 µM (active); in test [9], 1 µM (active). The Potency in test [10] is 6.31 µM (active); in [15], 0.37 µM (active); in test [16], 6.57 µM (active). Besides, in [19], the activation is -0.125%.

In the case of `Oc1ccccc1Cc1c(O)ccc2ccccc12`, the Potency result in test [22] is “inactive”.
